{"source": "PubChem BioAssay AID1220", "about": "(Sanford-Burnham Center for Chemical Genomics, 2008)", "note": "Screen size: about 190,000 compounds; about 1,300 (0.68%) were called active. Cut-off read from the data, not from the text of the source: active = inhibition above about 50%; inactive = the rest. Shown is part of a subset that was picked to be rich in actives."}
{"target": "Mannose-6-phosphate isomerase (Homo sapiens) (UniProt P34949)", "sequence (P34949 whole entry, looked up)": "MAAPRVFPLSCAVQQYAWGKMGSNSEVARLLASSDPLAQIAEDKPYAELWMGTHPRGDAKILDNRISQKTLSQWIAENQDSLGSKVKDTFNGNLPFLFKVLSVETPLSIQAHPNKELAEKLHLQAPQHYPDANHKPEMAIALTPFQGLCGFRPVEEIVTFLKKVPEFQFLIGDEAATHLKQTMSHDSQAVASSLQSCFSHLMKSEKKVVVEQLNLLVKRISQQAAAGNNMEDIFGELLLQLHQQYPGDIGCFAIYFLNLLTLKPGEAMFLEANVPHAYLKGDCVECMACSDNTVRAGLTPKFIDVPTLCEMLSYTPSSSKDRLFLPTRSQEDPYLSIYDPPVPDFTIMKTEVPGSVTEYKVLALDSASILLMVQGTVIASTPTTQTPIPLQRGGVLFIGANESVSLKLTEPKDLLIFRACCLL", "experiment": "human PMI inhibitors, high substrate, primary screen, biochemical, fluorescence intensity, high mannose 6-phosphate (AID 1220)", "conditions": "recombinant PMI enzyme, coupled fluorescence intensity; at 20 µM; active compounds read high"}
{"smiles": "O=C1OC(Nc2ccc(Br)cc2F)c2ccccc21", "note": "(stereo unspecified)", "inhibition": "-12.4% (inactive)"}
{"smiles": "COc1ccc2c(c1)CC/C(=C/c1ccncc1)C2=O", "inhibition": "11.5% (inactive)"}
{"smiles": "CCc1nnc(NC(=O)CSc2nnc3c4ccccc4n(C)c3n2)s1", "inhibition": "2% (inactive)"}
{"smiles": "O=C(Nc1c(F)cc(F)cc1Br)C1CCCO1", "note": "(stereo unspecified)", "inhibition": "15.5% (inactive)"}
{"smiles": "CC1=CC(=O)c2ccccc2C1=O", "inhibition": "-13.3% (inactive)"}
{"smiles": "CC1CCN(c2ccc(/C=N\\Nc3nncn3N)cc2[N+](=O)[O-])CC1", "inhibition": "43.7% (inactive)"}
{"smiles": "CCSc1nc(C(F)(F)F)cc(=O)n1-c1ccccc1", "inhibition": "-9.6% (inactive)"}
{"smiles": "O=C1C=CC2C(c3ccc4c(c3)OCO4)CC1N2Cc1ccccc1", "note": "(stereo unspecified)", "inhibition": "63.6% (active)"}
{"smiles": "Cc1ccc(NC2=C(NCCO)C(=O)c3ccccc3C2=O)cc1", "inhibition": "47.8% (inactive)"}
{"smiles": "COc1ccccc1NC(=O)/C(C#N)=C/c1cc([N+](=O)[O-])ccc1N1CCCC1", "inhibition": "-6.4% (inactive)"}
{"smiles": "CC(C)(C)NS(=O)(=O)c1ccc(OCC(=O)NCCC2=CCCCC2)cc1", "inhibition": "1.2% (inactive)"}
{"smiles": "COC(=O)c1ccccc1NC(=S)N1CCN(c2ccccn2)CC1", "inhibition": "5.5% (inactive)"}
{"smiles": "COc1cccc(-c2nnc(SCC(=O)Nc3cc(C)on3)n2C)c1", "inhibition": "-5.8% (inactive)"}
{"smiles": "Cc1ccn2c(=O)cc(C)nc2c1", "inhibition": "9% (inactive)"}
{"smiles": "COCc1cc(CN2CCCC2)c(O)c2ncccc12", "inhibition": "35.4% (inactive)"}
{"smiles": "COC(=O)C1=C(C)NC(=O)NC1c1ccc([N+](=O)[O-])o1", "note": "(stereo unspecified)", "inhibition": "10.9% (inactive)"}
{"smiles": "CCOc1cc(/C=C2\\N=C(SC)SC2=O)cc([N+](=O)[O-])c1OC(C)=O", "inhibition": "35.6% (inactive)"}
{"smiles": "CCn1c(SCc2nc3sc(C(=O)O)c(C)c3c(=O)[nH]2)nnc1-c1ccc(Cl)cc1", "inhibition": "-1% (inactive)"}
{"smiles": "Oc1ccc(/C=N/NC(=S)Nc2cccnc2)c(O)c1", "inhibition": "-11.9% (inactive)"}
{"smiles": "O=C(N/N=C/c1ccco1)C1CC1c1ccccc1", "note": "(stereo unspecified)", "inhibition": "0.2% (inactive)"}
{"smiles": "COCCNC(=O)CN1CCN(Cc2cccc(Cl)c2)C1=O", "inhibition": "10.3% (inactive)"}
{"smiles": "COC(=O)/C=C(\\C)NC(=O)c1ccc(F)cc1", "inhibition": "12.4% (inactive)"}
{"smiles": "Cc1ccc(C(NC(=O)C(C)C)c2cc([N+](=O)[O-])c3cccnc3c2O)cc1", "note": "(stereo unspecified)", "inhibition": "53.9% (active)"}
{"smiles": "CC(=O)c1ccc2c3c(cccc13)CC2", "inhibition": "6% (inactive)"}
{"smiles": "O=C(CSC1=NCCS1)Nc1cccc2ccccc12", "inhibition": "2.9% (inactive)"}
{"smiles": "O=C(NCc1ccccc1)C1=C[C@H](c2ccc(Br)cc2)C[C@H](OCc2ccc(CO)cc2)O1", "inhibition": "37.7% (inactive)"}
{"smiles": "Cc1ccc(OCC(=O)c2cc(C)n(Cc3cccs3)c2C)c([N+](=O)[O-])n1", "inhibition": "26.4% (inactive)"}
{"smiles": "CN1/C(=C\\C(=O)c2ccco2)c2ccccc2CC1(C)C", "inhibition": "-4.8% (inactive)"}
{"smiles": "CCN1C(=O)N(C)C2(c3ccccc3)N(C)C(=O)N(C)C12c1ccccc1", "note": "(stereo unspecified)", "inhibition": "12.7% (inactive)"}
{"smiles": "O=C(CNc1ccccc1)N/N=C/c1ccc([N+](=O)[O-])o1", "inhibition": "8% (inactive)"}
{"smiles": "CNC[C@H](O)c1cccc(O)c1", "inhibition": "-2.7% (inactive)"}
{"smiles": "O=C(CCCn1c(=O)oc2ccccc21)NC1CCCCCC1", "inhibition": "-6.9% (inactive)"}
{"smiles": "O=C(Cn1cc(C(F)(F)F)cc(Cl)c1=O)Nc1cc(Cl)cc(Cl)c1", "inhibition": "13.7% (inactive)"}
{"smiles": "Cc1cccc2cc(-c3nc4c(C)cccn4c3NCc3ccco3)c(=O)[nH]c12", "inhibition": "1.7% (inactive)"}
{"smiles": "Cc1oc(/N=C/c2ccc(Cl)cc2Cl)c(C#N)c1C", "inhibition": "-5.8% (inactive)"}
{"smiles": "COc1ccc2c(c1)CC/C(=C/c1ccco1)C2=O", "inhibition": "57.4% (active)"}
{"smiles": "Cc1ccc(C(=O)Nc2ccc(C(=O)N3CCCCC3C)cc2)cc1", "note": "(stereo unspecified)", "inhibition": "1% (inactive)"}
{"smiles": "COc1ccc([N+](=O)[O-])cc1NC(=O)CC(C)c1ccccc1", "note": "(stereo unspecified)", "inhibition": "14.4% (inactive)"}
{"smiles": "COc1ccccc1CN1CCNC(=O)C1CC(=O)NCc1csc(C)n1", "note": "(stereo unspecified)", "inhibition": "9.7% (inactive)"}
{"smiles": "COc1ccc(S(=O)(=O)N(CC(=O)N2CCN(c3ccccc3OC)CC2)c2ccccc2)cc1", "inhibition": "13.1% (inactive)"}
{"smiles": "CCN(CCO)c1ccc(NC(=S)Nc2cccc(S(=O)(=O)N(C)C)c2)cc1", "inhibition": "54.1% (active)"}
{"smiles": "N#CC1=C(N)OC2=C(C(=O)CCC2)C12CCN(C(=O)OCc1ccccc1)CC2", "inhibition": "-6.7% (inactive)"}
{"smiles": "CCOc1cc(NC(=S)NCCCN2CCOCC2)c(OCC)cc1NC(=O)c1cccc(F)c1", "inhibition": "49.5% (inactive)"}
{"smiles": "Oc1oc(-c2cccc3ccccc23)nc1/C=N/c1nccs1", "inhibition": "9.5% (inactive)"}
{"smiles": "CCOC(=O)C(Cc1c(F)cccc1Cl)c1ccno1", "note": "(stereo unspecified)", "inhibition": "-11.3% (inactive)"}
{"smiles": "CC(=O)C(=Nc1ccccc1Cl)NNc1ccc(Cl)cc1", "inhibition": "-52.8% (inactive)"}
{"smiles": "O=C(COc1ccccc1)Nc1ccc(CSc2ccccc2)cc1", "inhibition": "2.7% (inactive)"}
{"smiles": "O=C1S/C(=C/c2ccc(N3CCOCC3)o2)C(=O)N1Cc1ccc(F)cc1", "inhibition": "45.3% (inactive)"}
{"smiles": "Cc1cc(C)c(S(=O)(=O)Cc2ccccc2)c(=O)[nH]1", "inhibition": "-13% (inactive)"}
{"smiles": "CCOC(=O)C1(Cc2ccc(OC)cc2)CCN(C(=O)CN2CCN(CC)CC2)CC1", "inhibition": "12.7% (inactive)"}
{"smiles": "O=C1CN(C(=O)c2ccccc2)c2ccccc2N1", "inhibition": "6.5% (inactive)"}
{"smiles": "COc1ccc(NC(=O)/C(N=Nc2cc(S(=O)(=O)Nc3ccc(OC)cc3)ccc2OC)=C(\\C)O)cc1", "inhibition": "-1% (inactive)"}
{"smiles": "CCSc1nnc(NC(=O)C2CC(=O)N(Cc3ccc(C)cc3)C2)s1", "note": "(stereo unspecified)", "inhibition": "-13.3% (inactive)"}
{"smiles": "O=C(Cc1cccs1)Nc1ccc(S(=O)(=O)N2CCCC2)cc1", "inhibition": "39.8% (inactive)"}
{"smiles": "C=CCOc1c(Cl)cc(CNc2ccc(N(C)C)cc2)cc1OC", "inhibition": "54% (active)"}
{"smiles": "COc1ccc(C2C3C(=O)N(Cc4ccccc4)C(=O)C3ON2c2ccccc2)c(OC)c1OC", "note": "(stereo unspecified)", "inhibition": "15% (inactive)"}
{"smiles": "CCOC(=O)c1cccc(NC(=O)CN(c2ccc(OC)cc2)S(=O)(=O)c2c(C)noc2C)c1", "inhibition": "19.2% (inactive)"}
{"smiles": "Clc1ncn(C23CC4CC(CC(C4)C2)C3)n1", "inhibition": "-0.3% (inactive)"}
{"smiles": "COc1ccc(OCC(=O)Nn2c(-c3ccc(C)cc3)nc3ccccc3c2=O)cc1", "inhibition": "12.7% (inactive)"}
{"smiles": "S=C(c1ccc2c(c1)OCO2)N1CCCC1", "inhibition": "7.1% (inactive)"}
{"smiles": "COC(=O)c1cc(COc2ccc3oc(C)c(C(=O)OC(C)C)c3c2)c(C)o1", "inhibition": "-0.3% (inactive)"}
{"smiles": "Cc1oc2c(c1C(=O)N1CCC(C)CC1)C(=O)c1ccccc1C2=O", "inhibition": "54.7% (active)"}
{"smiles": "COc1cccc(N2CCN(c3ccc(S(=O)(=O)N4CCCC4)cc3)CC2)c1", "inhibition": "18.6% (inactive)"}
{"smiles": "Cc1ccc(N=c2ssnc2Cl)cc1", "inhibition": "49.8% (inactive)"}
{"smiles": "COCCCNC(=O)Cn1cnc2sc(C)c(S(=O)(=O)N3CCN(c4ncccn4)CC3)c2c1=O", "inhibition": "9.4% (inactive)"}
{"smiles": "COc1ccc(C(=O)Oc2c(CN3CCOCC3)cc(Cl)c3cccnc23)cc1", "inhibition": "22.5% (inactive)"}
{"smiles": "CC1CCN(S(=O)(=O)Cc2ccccc2Cl)CC1", "inhibition": "56.9% (active)"}
{"smiles": "O=C1C(Nc2ccc(O)cc2)=C/C(=N/S(=O)(=O)c2cccs2)c2ccccc21", "inhibition": "47.6% (inactive)"}
{"smiles": "O=C1C2C3C=CC(CC3)C2C(=O)N1/N=C/c1c(O)ccc2ccccc12", "note": "(stereo unspecified)", "inhibition": "70.3% (active)"}
{"smiles": "COc1cccc(NC(=O)c2ccncc2)c1", "inhibition": "6% (inactive)"}
{"smiles": "Cc1ccccc1N=Nc1ccc(O)c2ncccc12", "inhibition": "31.3% (inactive)"}
{"smiles": "Cn1c(=O)[nH]c(=O)c2c1nc(N1CCCC1)n2CC(O)COc1ccccc1", "note": "(stereo unspecified)", "inhibition": "3.3% (inactive)"}
{"smiles": "O=c1c2ccccc2sn1-c1ccc(S(=O)(=O)N2CCCC2)cc1", "inhibition": "5% (inactive)"}
{"smiles": "CCOCCCn1c(=N)c(C(=O)NCc2ccc3c(c2)OCO3)cc2c(=O)n3ccccc3nc21", "inhibition": "-7.7% (inactive)"}
{"smiles": "COc1ccccc1NC(=O)CC1S/C(=N/N=C2\\CCCc3ccccc32)NC1=O", "note": "(stereo unspecified)", "inhibition": "6.9% (inactive)"}
{"smiles": "CCN(CCn1cccn1)C(=O)CCc1nnc(-c2ccc3c(c2)OCO3)o1", "inhibition": "5.8% (inactive)"}
{"smiles": "CC(=O)OCCCNc1cc(Sc2ccc(Cl)cc2)c2nonc2c1[N+](=O)[O-]", "inhibition": "56.3% (active)"}
{"smiles": "Cc1nnc(SCC(=O)N2CCN(S(=O)(=O)c3ccccc3)CC2)n1Cc1ccccc1", "inhibition": "57.8% (active)"}
{"smiles": "CCOc1cc(NC(=S)NC)c(OCC)cc1NC(=O)c1ccco1", "inhibition": "49.7% (inactive)"}
{"smiles": "CC(=O)N1C(C)(C)CC(=NOS(=O)(=O)c2ccccc2)CC1(C)C", "inhibition": "-21.1% (inactive)"}
{"smiles": "O=C(CN1N=C(c2ccccc2)CCC1=O)NCc1cccs1", "inhibition": "6.5% (inactive)"}
{"smiles": "CSc1cccc(NC(=O)C2CCN(S(C)(=O)=O)CC2)c1", "inhibition": "5.6% (inactive)"}
{"smiles": "S=C1NCCOCCOCCNC(=S)N2CCOCCOCCN1CCOCCOCC2", "inhibition": "11.7% (inactive)"}
{"smiles": "COCCCNC(=O)c1cc2cc(Br)ccc2oc1=O", "inhibition": "-0.9% (inactive)"}
{"smiles": "CCCn1c(C)cc(C(=O)COc2ccc(C)nc2[N+](=O)[O-])c1C", "inhibition": "3.2% (inactive)"}
{"smiles": "CC1(C)CC(=O)C2=C(C1)N(c1cccnc1)C(N)=C(C#N)C2c1cccs1", "note": "(stereo unspecified)", "inhibition": "53.9% (active)"}
{"smiles": "CN1C=CC2=C(C#N)C(N)C(C#N)(C#N)C(c3ccccc3)C2C1", "note": "(stereo unspecified)", "inhibition": "18.5% (inactive)"}
{"smiles": "NC(N)=N/N=C/c1ccc(OCc2ccccc2)cc1", "inhibition": "1.2% (inactive)"}
{"smiles": "O=C(NC(=S)Nc1nc(-c2ccc(Cl)cc2)cs1)c1cccs1", "inhibition": "-11.6% (inactive)"}
{"smiles": "CCN1CCCc2cc(CN(CCN3CCOCC3)C(=S)Nc3ccc(OC)c(OC)c3)ccc21", "inhibition": "22.3% (inactive)"}
{"smiles": "CCOc1ccc(C(CC(=O)O)NC(=O)c2cccs2)cc1OC", "note": "(stereo unspecified)", "inhibition": "-10.3% (inactive)"}
{"smiles": "CCn1cc(S(=O)(=O)CC(=O)Nc2ccc(C)cc2)c2ccccc21", "inhibition": "-0.5% (inactive)"}
{"smiles": "CCOc1ccc(C(C)NC(=S)NC2CCCCC2)cc1OCC", "note": "(stereo unspecified)", "inhibition": "6% (inactive)"}
{"smiles": "CC1CCN(c2c(NCC3CCC(C(=O)NCCc4ccccc4)CC3)c(=O)c2=O)CC1", "note": "(stereo unspecified)", "inhibition": "1.2% (inactive)"}
{"smiles": "Cc1sc2nc(CN3CCOCC3)nc(NCCc3ccccc3)c2c1C", "inhibition": "2% (inactive)"}
{"smiles": "O=C(CNCCC1=CCCCC1)Nc1ccccc1N1CCCCC1", "inhibition": "-0.7% (inactive)"}
{"smiles": "Cc1nc2cc(NCc3nc4ccccc4n3Cc3ccccc3)ccc2n1C", "inhibition": "20% (inactive)"}
{"smiles": "CCOc1ccc(NC(=S)N(CCN2CCOCC2)Cc2cc3cc4c(cc3[nH]c2=O)OCO4)cc1", "inhibition": "61.3% (active)"}
{"smiles": "Cc1nn(-c2ccccc2)c2[nH]c(=O)c(CNc3ccc4c(c3)OCCO4)cc12", "inhibition": "54.2% (active)"}
{"smiles": "CC(C)c1ccc(/C=N/NC(=O)c2cccc(Cl)c2)cc1", "inhibition": "-5.5% (inactive)"}
{"smiles": "COc1cc(CN2CCC(C(=O)N3CCN(c4ccccc4F)CC3)CC2)cc(OC)c1O", "inhibition": "53.7% (active)"}
